The source made the active and inactive calls.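 The calls were made as follows, unless noted: active = viability loss from added drug above about 55%, and viability with drug at most 40%, in both replicates (limit read from the data, passing the limit was not always enough); inconclusive = both conditions met in only one replicate; inactive = neither replicate meets both conditions.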
Assays:
[1] = HUVEC growth inhibition – cell-based, human, primary screen (AID 575;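 active = viability at or below 30% in both replicate assays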;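 also: 100% = median of untreated cell wells with 0.1% DMSO on each plate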); settings: HUVEC proliferation, CellTiter-Glo luminescence, 72 h; at 10 µM; stronger effect = lower value
[2] = growth inhibitors of H69AR lung tumor, primary screen, human, duplicate replicates (AID 580;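 active = viability at or under a set limit in both replicates, limit being median viability minus 3 SD, cut at about 48% in these data, passing the limit was not always enough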;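 also: 100% = mean luminescence of untreated wells and 0% = no signal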); settings: H69AR lung tumor cells viability, ATP luminescence, 72 h; at 10 µM; stronger effect = lower value
[3] = reversal of MRP1-mediated doxorubicin resistance, pilot screen, H69AR cells, doxorubicin co-treatment (AID 601); settings: CellTiter-Glo, 72 h, at 10 µM; for differential viability (reversal): stronger effect = higher value
[4] = 384-well plate pilot, post-Golgi transport modulator project, inhibition of yeast transport mutant growth (AID 636; in the data active = inhibition above about 31%); settings: absorbance 615 nm, about 18 h, stronger effect = higher value
[5] = growth suppression of yeast trafficking mutant, preliminary HTS, modulators of trafficking downstream of Golgi apparatus project, 1536-format plate, OD 615 nm (AID 637; in the data active = inhibition above about 30%); settings: yeast transport mutant growth, absorbance 615 nm, 18 h; stronger effect = higher value
[6] = H69AR cells + 2 uM doxorubicin, measured here: viability with 2 uM doxorubicin, stronger effect = lower value
[7] = H69AR cells, compound alone cytotoxicity

SMILES	viability [1]	viability [2]	differential viability (reversal) ([3]; H69AR cells + 2 uM doxorubicin)	viability [3, 6]	viability [3, 7]	inhibition [4]	inhibition [5]
CCCN(CCC)CCCNS(=O)(=O)c1ccc2c(c1)oc(=O)n2C	92.2% (inactive)	94.7% (inactive)	0.825% (inactive)	93.8%	94.7%	-4.4% (inactive)	-4.44% (inactive)
CCOC(=O)N1CCN(C(=O)Nc2ccc(Cl)cc2)CC1	97.7% (inactive)	98.3% (inactive)	14.8% (inactive)	83.4%	98.3%	-3.55% (inactive)	4.6% (inactive)
CC(=O)Nc1cccc(-c2nnc(-c3ccccc3)o2)c1	88.8% (inactive)	92.6% (inactive)	6.77% (inactive)	85.8%	92.6%	-5.58% (inactive)	-1.9% (inactive)
Cc1ccccc1CN1CCN(C(=O)c2cccc(F)c2)CC1	94.7% (inactive)	101% (inactive)	4.51% (inactive)	96.9%	101%	-1.87% (inactive)	-0.16% (inactive)
Cc1nc2cc(NC(=O)N3CC4(C)CC3CC(C)(C)C4)ccc2n1C (centres undefined)	100% (inactive)	89.7% (inactive)	7.53% (inactive)	82.2%	89.7%	-6.71% (inactive)	-8.1% (inactive)
COc1ccc(C(=O)COC(=O)CCn2nnc(-c3cccs3)n2)cc1	110% (inactive)	102% (inactive)	9.01% (inactive)	93.4%	102%	-0.27% (inactive)	-6.35% (inactive)
CN(C)CCSc1nnc2sc3ccccc3n12	94.2% (inactive)	92.8% (inactive)	-0.905% (inactive)	93.7%	92.8%	-5.92% (inactive)	-5.08% (inactive)
N#CCSCC(=O)Nc1ccc(F)cc1	91.7% (inactive)	93.1% (inactive)	9.54% (inactive)	83.6%	93.1%	-3.68% (inactive)	0% (inactive)
CCc1c(C(=O)Nc2cc(C)ccc2OC)[nH]c(C)c1C(C)=O	45.3% (inactive)	82% (inactive)	-1.42% (inactive)	83.5%	82%	-2.8% (inactive)	14.3% (inactive)
Cc1ccc(C)c(C(=O)NC2CC(C)(C)NC(C)(C)C2)c1	98.5% (inactive)	86.7% (inactive)	-0.525% (inactive)	87.3%	86.7%	-5.71% (inactive)	-6.98% (inactive)
CCOC(=O)c1cc2oc(C)cc2n1CC(=O)OC1CCCCC1	90.9% (inactive)	87.3% (inactive)	0.485% (inactive)	86.8%	87.3%	-2.73% (inactive)	5.24% (inactive)
CC(=O)Nc1ccc(NC2=CC(=O)CC(C)(C)C2)cc1	109% (inactive)	109% (inactive)	24.2% (inactive)	85%	109%	-3.38% (inactive)	5.08% (inactive)
CN(Cc1nc(-c2ccncc2)no1)S(=O)(=O)c1ccc(Br)cc1	90.4% (inactive)	89.6% (inactive)	-4.28% (inactive)	93.9%	89.6%	-5.32% (inactive)	1.75% (inactive)
CN(c1cccc(NS(=O)(=O)c2cccs2)c1)S(C)(=O)=O	95.5% (inactive)	86.8% (inactive)	2.12% (inactive)	84.7%	86.8%	-0.13% (inactive)	18.1% (inactive)
CCOc1ccc2cc(C#N)c(SCC(=O)N3CCC(C)CC3)nc2c1	43.5% (inactive)	34.4% (active)	0.44% (inactive)	33.9%	34.4%	-8.8% (inactive)	-1.11% (inactive)
CC1(C)CC(=O)C=C(NCCN2CCN(C(=O)Nc3ccccc3)CC2)C1	103% (inactive)	96.4% (inactive)	6.64% (inactive)	89.8%	96.4%	-5.07% (inactive)	3.97% (inactive)
CN1CCN(c2nc(-c3ccncc3)nc3ccccc23)CC1	78.3% (inactive)	78.3% (inactive)	49.5% (inactive)	28.8%	78.3%	-5.47% (inactive)	1.75% (inactive)
Cc1ccccc1NC(=O)c1ccccc1	103% (inactive)	99.6% (inactive)	11.8% (inactive)	87.8%	99.6%	-5.92% (inactive)	2.7% (inactive)
O=c1cc(CSc2nnnn2-c2ccccc2)nc2scc(-c3ccccc3)n12	92% (inactive)	101% (inactive)	6.61% (inactive)	93.9%	101%	0.13% (inactive)	-7.62% (inactive)

SMILES	viability [1]	viability [2]	differential viability (reversal) ([3]; H69AR cells + 2 uM doxorubicin)	viability [3, 6]	viability [3, 7]	inhibition [4]	inhibition [5]
C=C(C)CSc1nnc2[nH]c(=O)cc(N)n12	65.8% (inactive)	87.9% (inactive)	13.4% (inactive)	74.5%	87.9%	-2.63% (inactive)	7.62% (inactive)
CCc1nnc(NC(=O)CCC(=O)Nc2ccccc2)s1	94.8% (inactive)	90% (inactive)	-2.88% (inactive)	92.9%	90%	-4.27% (inactive)	5.71% (inactive)
COc1ccc(C(F)(F)F)cc1NC(=O)c1nc2nc(C)cc(C(F)F)n2n1	94% (inactive)	79.9% (inactive)	-3.77% (inactive)	83.7%	79.9%	-1.56% (inactive)	-0.16% (inactive)
CS(=O)(=O)N(CC(=O)N1CCCCCC1)c1ccccc1	95.2% (inactive)	98.2% (inactive)	8.29% (inactive)	90%	98.2%	-5.79% (inactive)	1.9% (inactive)
Cn1cc(-c2nc3ccccc3[nH]2)c2ccccc21	81% (inactive)	–	-9.86% (inactive)	72%	62.2%	-7.33% (inactive)	-0.63% (inactive)
CSc1nnc2c3ccccc3n(Cc3ccccc3)c2n1	–	31.6% (active)	1.23% (inactive)	30.3%	31.6%	-2.37% (inactive)	2.54% (inactive)
COC(=O)c1ccc(NC2(C#N)C(=O)Nc3ccccc32)cc1 (centres undefined)	69.2% (inactive)	–	-16.1% (inactive)	58.2%	42.1%	-5.33% (inactive)	3.97% (inactive)
Oc1ccc(Nc2nc(-c3ccc(O)cc3)cs2)cc1	–	58.4% (inactive)	-29.7% (inactive)	88.1%	58.4%	-8.13% (inactive)	-4.13% (inactive)
COC(=O)C(F)(F)Sc1c(C)[nH]c2ccccc12	–	92.2% (inactive)	1.54% (inactive)	90.6%	92.2%	-2.37% (inactive)	-1.43% (inactive)
CC(=O)Oc1cccc(/C=c2\sc3nc(-c4ccco4)nn3c2=O)c1	56.6% (inactive)	–	-3.61% (inactive)	55.8%	52.2%	-0.91% (inactive)	1.27% (inactive)
CCNc1nc(NC(C)C)nc(N(C#N)CCOc2ccc(Cl)cc2Cl)n1	48.8% (inactive)	–	20.4% (inactive)	33.2%	53.6%	16.2% (inactive)	-3.81% (inactive)
N#CC(C(=O)NCCc1ccccc1)c1nc2ccccc2nc1N1CCOCC1 (centres undefined)	82.7% (inactive)	–	-3.4% (inactive)	62.6%	59.2%	-0.53% (inactive)	-5.71% (inactive)
CCn1c(=N)n(CC(O)COc2cccc(C)c2)c2ccccc21 (centres undefined)	–	69.9% (inactive)	-2.36% (inactive)	72.3%	69.9%	3.55% (inactive)	-5.08% (inactive)
Cc1ccc(C2C3CN(C(C)C)CC=C3C(C#N)=C(N)C2(C#N)C#N)cc1 (centres undefined)	62.9% (inactive)	–	–	–	–	-6.27% (inactive)	1.43% (inactive)
O=c1[nH]c2ccccc2n1CCCN1CCN(C(c2ccccc2)c2ccccc2)CC1	75.3% (inactive)	–	-29.9% (inactive)	41.1%	11.2%	–	–
CCCCCCCCNC(C)C(O)c1ccc(SC(C)C)cc1 (centres undefined)	2.21% (active)	–	-0.28% (inactive)	1.44%	1.16%	–	–
O=c1c2cn[nH]c2nc(SCc2ccc3c(c2)OCCO3)n1-c1ccccc1	74.4% (inactive)	–	-22.2% (inactive)	83.9%	61.7%	1.45% (inactive)	-4.44% (inactive)
O=c1c2ccccc2nc(-c2cccc(Cl)c2)n1O	84.6% (inactive)	–	-14.1% (inactive)	60.1%	45.9%	-3.68% (inactive)	0.32% (inactive)
CC[C@H]1CN2CCc3cc(OC)c(OC)cc3[C@@H]2C[C@@H]1C[C@H]1NCCc2cc(OC)c(OC)cc21	11% (active)	–	10.2% (inactive)	13.3%	23.5%	-1.69% (inactive)	2.17% (inactive)

From PubChem BioAssay
